Reference: the supplement of paper PMC8975748
Where a name gives a salt, the structure may show the parent alone.

The molecules below were run on Saccharomyces cerevisiae BY4741 SeMeCo community (assay: z-score of subpopulation abundance vs DMSO median, subpopulation auxotrophic for M; higher = larger share of this subpopulation than in DMSO controls). Details: 10 µM; 24 h; SM minimal medium; subpopulation (auxotrophy): M.
Method: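 Fluorescent four-plasmid SeMeCo (self-establishing metabolically cooperating S. cerevisiae BY4741 community; plasmids pH-mRuby2, pL-mWasabi, pU-eCFP, pM-TagRFP657) was grown 24 h in minimal SM medium with each Selleck FDA-approved drug at 10 µM in 384-well plates. Cells were fixed and imaged by high-content confocal microscopy. For each auxotrophic subpopulation (and the prototroph), a z-score gives the deviation from the DMSO vehicle-control population median.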

Structure (SMILES)	z-score of subpopulation abundance
CC1(C)SC2C(N)C(=O)N2C1C(=O)O (centres undefined) [6-Aminopenicillanic acid]	0.22
CCOC(=O)Nc1ccc(NCc2ccc(F)cc2)cc1N [Retigabine 2HCl]	0.27
COc1ccc2c3c([nH]c2c1)C(C)=NCC3 [Harmaline]	5.54
CCN(C)C(=O)Oc1cccc([C@H](C)N(C)C)c1 [Rivastigmine Tartrate]	-0.28
Cc1cc(C(C#N)c2ccc(Cl)cc2)c(Cl)cc1NC(=O)c1cc(I)cc(I)c1O (centres undefined) [Closantel]	1.17
C[C@H]1O[C@H](O[C@H]2[C@H](O)[C@@H](O)[C@@H](O)[C@H](O)[C@@H]2O)[C@@H](N)C[C@@H]1NC(=N)C(=O)O [Kasugamycin hydrochloride]	-0.97
C[N+]1(C)[C@@H]2C[C@@H](OC(=O)[C@H](CO)c3ccccc3)C[C@H]1[C@@H]1O[C@@H]12 [Methscopolamine]	-0.33
CCCCCCCCCCCCCCCC[n+]1ccccc1 [Cetylpyridinium Chloride]	-6.34
C[N+]12CCC(CC1)C(OC(=O)C(O)(c1ccccc1)c1ccccc1)C2 (centres undefined) [Clidinium Bromide]	-0.85
CN(C)[C@@H]1C(=O)C(C(N)=O)=C(O)[C@@]2(O)C(=O)C3=C(O)c4c(O)cccc4[C@@](C)(O)[C@H]3C[C@@H]12 [Tetracycline HCl]	-0.05
COc1ccc2[nH]cc(CCN)c2c1 [5-Methoxytryptamine]	0.64
CCCN1C[C@H](CSC)C[C@@H]2c3cccc4[nH]cc(c34)C[C@H]21 [Pergolide Mesylate]	-0.05
CN1[C@@H]2CC[C@H]1C[C@@H](OC(=O)[C@H](CO)c1ccccc1)C2 [Hyoscyamine]	-0.65
CC(C)N(CCC(C(N)=O)(c1ccccc1)c1ccccn1)C(C)C (centres undefined) [Disopyramide]	-0.53
CN(C)[C@@H]1C(=O)C(C(N)=O)=C(O)[C@@]2(O)C(=O)C3=C(O)c4c(O)cccc4[C@@](C)(O)[C@H]3[C@H](O)[C@@H]12 [Oxytetracycline Dihydrate]	-1.02
C=CCN1C[C@H](C(=O)N(CCCN(C)C)C(=O)NCC)C[C@@H]2c3cccc4[nH]cc(c34)C[C@H]21 [Cabergoline]	-0.27
CC(C)(O)C(Cl)(Cl)Cl [Chlorobutanol]	0.1

Structure (SMILES)	z-score of subpopulation abundance
CN1[C@@H]2CC[C@H]1C[C@@H](OC(=O)C(CO)c1ccccc1)C2 (some centres undefined) [Atropine sulfate monohydrate]	-0.25
CC(NC(C)(C)C)C(=O)c1cccc(Cl)c1 (centres undefined) [Amfebutamone (Bupropion) HCl]	0.97
C[C@@H]1CC[C@H]2[C@@H](C)C(=O)O[C@@H]3O[C@@]4(C)CC[C@@H]1[C@]32OO4 [Artemisinin]	-4.51
CN1c2ccccc2C(NCCCCCCC(=O)O)c2ccc(Cl)cc2S1(=O)=O (centres undefined) [Tianeptine sodium]	0.9
Oc1cc(Cl)ccc1Oc1ccc(Cl)cc1Cl [Triclosan]	-4.35
COC(=O)C1=CCCN(C)C1 [Arecoline HBr]	0.3
O=C(O[C@H]1C[N+]2(CCCOc3ccccc3)CCC1CC2)C(O)(c1cccs1)c1cccs1 [Aclidinium Bromide]	0.23
C[CH2][Hg][S]c1ccccc1C(=O)[O-].[Na+] [Thimerosal]	-0.95
O=C(O[C@H]1C[C@H]2CC[C@@H](C1)[N+]21CCCC1)C(O)(c1ccccc1)c1ccccc1 [Trospium chloride]	0.12
CN(C)C(=O)Oc1cccc([N+](C)(C)C)c1 [Neostigmine Bromide]	0.29
NCCc1c[nH]c2ccc(O)cc12 [Serotonin HCl]	0.15
CC(=O)OCC1=C(C(=O)O)N2C(=O)C(N)C2SC1 (centres undefined) [7-Aminocephalosporanic acid]	-0.97
NC(=O)CN1CCCC1=O [Piracetam]	1.48
COc1ccc(C=O)cc1 [p-Anisaldehyde]	-1.36
COc1ccc2c(c1)[C@]13CCCC[C@@H]1[C@H](C2)N(C)CC3 [Dextromethorphan hydrobromide hydrate]	0.1
CN(C)[C@@H]1C(=O)C(C(N)=O)=C(O)[C@@]2(O)C(=O)C3=C(O)c4c(O)ccc(Cl)c4[C@@](C)(O)[C@H]3C[C@@H]12 [Chlortetracycline HCl]	0.04
Cn1cc(C2=C(c3cn(C4CCN(Cc5ccccn5)CC4)c4ccccc34)C(=O)NC2=O)c2ccccc21	-1.26
